A short description of assay [1]: qHTS assay to identify aromatase inhibitors - cell viability counter screen (AID 743084).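 Further: cells stimulated with testosterone during compound exposure; nearly all actives have a fitted effect of over 55% in size.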 Further: potency means the concentration at half of the fitted maximal effect. On the technique in general: In qHTS, concentration-response curves come from the screen itself.
The target of assay [2] is Aryl hydrocarbon receptor (Homo sapiens) (UniProt P35869). The experiment in a line: qHTS assay to identify small molecule that activate the aryl hydrocarbon receptor (AhR) signaling pathway (AID 743085). Further: nearly all actives have a fitted effect of over 15% in size. Further: potency means the concentration at half of the fitted maximal effect.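 On activation: HG2L7.5c1 human HepG2 liver cells with stably integrated DRE-driven firefly reporter; series mostly up to about 70 µM.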 A digest of the protocol: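 Measured in HG2L7.5c1 cells: CellTiter-Fluor signal (30 min incubation, 37C) for viability, then luciferase luminescence (30 min, room temperature). Compound contact time was 24 h at 37C, following a 5 h pre-incubation.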

Assay [3] is described as follows: qHTS assay to identify small molecule that activate the aryl hydrocarbon receptor (AhR) signaling pathway - cell viability counter screen (AID 743086). Further: nearly all actives have a fitted effect of over 45% in size. Further: potency means the concentration at half of the fitted maximal effect. An outline of the steps:
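HepG2-AhR-luc (HG2L7.5c1) cells, 4000/well, were preincubated 5 h at 37C, exposed to compound in qHTS format for 24 hr at 37C, then given CellTiter-Fluor for 30 min; viability was read as fluorescence in the reporter wells.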

Assay [4] concerns the target Peroxisome proliferator-activated receptor gamma (Homo sapiens) (UniProt P37231). As to the kind of experiment: qHTS assay to identify small molecule agonists of the peroxisome proliferator-activated receptor gamma (PPARg) signaling pathway (AID 743094; active means well fitted activation curve with a large enough effect in the signal ratio in the repeat runs, not every such curve was filed as active; the % refers to the signal ratio). An outline of the steps: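 HEK293H PPARg-bla cells, 5 h settle at 37C/5% CO2; compound (DMSO) 17 h, 37C; B/G FRET substrate 1 h RT; fluorescence intensity read-out. qHTS format.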

The target is the same in assay [5]. As to the kind of experiment: qHTS assay to identify small molecule antagonists of the peroxisome proliferator-activated receptor gamma (PPARg) signaling pathway (AID 743191; calls by dose curve; further: series mostly up to about 63 µM; nearly all actives have a fitted effect of over 30% in size). A digest of the protocol: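 GeneBLAzer PPARg UAS-bla HEK293H cells carrying a UAS-driven beta-lactamase reporter were plated at 3000 cells/well, preincubated 5 h at 37C, then given compound for 17 h at 37C; LiveBLAzer B/G FRET substrate was read after 1 h at room temperature.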

Assay [6] in a line: qHTS assay to identify small molecule antagonists of the peroxisome proliferator-activated receptor gamma (PPARg) signaling pathway - cell viability counter screen (AID 743194). Further: nearly all actives have a fitted effect of over 55% in size. An outline of the steps: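 PPARg-UAS-bla HEK293H cells were plated, rested 5 h at 37 C, then treated with compounds plus rosiglitazone (50 nM final) for 17 h at 37 C; viability was then read by CellTiter-Glo luminescence after 30 min at room temperature.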

A short description of assay [7]: qHTS assay for small molecule agonists of the antioxidant response element (ARE) signaling pathway (AID 743202; active means well fitted activation curve with a large enough effect in the signal ratio in the repeat runs, not every such curve was filed as active; the % refers to the signal ratio; further: potency means the concentration at half of the fitted maximal effect). An outline of the steps:
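Following a 16 h, 37 C exposure of reporter HepG2 cells (ARE-driven beta-lactamase, 2,000 cells/well) to compounds, FRET substrate was applied for 2 h at room temperature and fluorescence intensity recorded.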

Assay [8] can be described thus: qHTS assay for small molecule agonists of the antioxidant response element (ARE) signaling pathway - cell viability counter screen (AID 743203; calls by dose curve; further: nearly all actives have a fitted effect of over 55% in size). A digest of the protocol:
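Luminescence read-out (CellTiter-Glo, 30 min at room temperature) measured cell viability in the same wells as the ARE beta-lactamase reporter. HepG2 ARE-bla cells were treated with compounds for 16 hrs at 37C/5% CO2.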

Assay [9] can be described thus: qHTS assay for small molecule activators of the heat shock response signaling pathway - cell viability counter screen (AID 743209). Further: nearly all actives have a fitted effect of over 50% in size. An outline of the steps: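 HSE-bla HeLa; 1500 cells/well; overnight 37 C, 5% CO2; compound 5 h 37 C; LiveBLAzer B/G substrate 2.5 h RT; CellTiter-Glo 30 min RT; luminescence.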
Assay [10] is described as follows: qHTS assay for small molecule activators of the heat shock response signaling pathway (AID 743210; active means well fitted activation curve with a large enough effect in the signal ratio in the repeat runs, with a control signal flat, not every such curve was filed as active; the % refers to the signal ratio; further: series mostly up to about 63 µM). A digest of the protocol:
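Heat shock element–beta-lactamase HeLa reporter cells; qHTS with compounds for 5 h at 37 C; detection by FRET substrate fluorescence after 2.5 h at RT.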

Assay [11] in a line: qHTS assay to identify small molecule agonists of the peroxisome proliferator-activated receptor delta (PPARd) signaling pathway - cell viability counter screen (AID 743211). Further: nearly all actives have a fitted effect of over 55% in size. A digest of the protocol:
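Following 5 h plating at 37 C and 5% CO2, PPARd UAS-bla HEK293H cells took up test compounds for 17 h. Viability was quantified by luminescence 30 min after CellTiter-Glo addition at room temperature.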

For assay [12], the target named is Peroxisome proliferator-activated receptor delta (Homo sapiens) (UniProt Q03181). The experiment in a line: qHTS assay to identify small molecule agonists of the peroxisome proliferator-activated receptor delta (PPARd) signaling pathway (AID 743212; calls by dose curve). A digest of the protocol: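 Beta-lactamase reporter read by fluorescence (LiveBLAzer B/G FRET, 2 h, room temperature). Test agents, in DMSO, incubated at 37 C with PPARd-bla HEK293H cells.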

Assay [13] can be described thus: qHTS assay to identify small molecule antagonists of the peroxisome proliferator-activated receptor delta (PPARd) signaling pathway - cell viability counter screen (AID 743213). Further: nearly all actives have a fitted effect of over 50% in size. An outline of the steps: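 PPARd-bla HEK293H cells were treated with compounds plus agonist L165041 (300 nM final) for 17 h at 37 C. Viability was then read in the same wells by CellTiter-Glo luminescence after 30 min at room temperature.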

The target in assay [14] is Peroxisome proliferator-activated receptor delta (Homo sapiens) (UniProt Q03181). As to the kind of experiment: qHTS assay to identify small molecule antagonists of the peroxisome proliferator-activated receptor delta (PPARd) signaling pathway (AID 743215; active means well fitted inhibition curve with a large enough effect in the signal ratio in the repeat runs, not every such curve was filed as active; the % refers to the signal ratio;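 further: cells stimulated with agonist L165041 at 300 nM final during compound exposure; series mostly up to about 62 µM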). An outline of the steps: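 HEK293H GeneBLAzer PPARd UAS-bla reporter cells; cpd + L165041 300 nM final, 17 h 37 C; LiveBLAzer B/G FRET substrate 2 h RT; fluorescence intensity read-out. Antagonist mode.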

Assay [15] is described as follows: qHTS assay to identify small molecule agonists of the farnesoid-X-receptor (FXR) signaling pathway - cell viability counter screen (AID 743218). Further: nearly all actives have a fitted effect of over 45% in size. An outline of the steps: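 Luminescence from CellTiter-Glo, read after 30 min at RT, reports viability of GeneBLAzer FXR-UAS-bla HEK 293T cells treated 16 h with compounds in the wells used for the beta-lactamase reporter.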

The nature of assay [16]: qHTS assay to identify small molecule antagonists of the farnesoid-X-receptor (FXR) signaling pathway - cell viability counter screen (AID 743221; active means well fitted cell-killing curve with a large enough effect in the repeat runs, not every such curve was filed as active; further: nearly all actives have a fitted effect of over 50% in size). An outline of the steps: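 Compound effects on cell number were measured as CellTiter-Glo luminescence in HEK 293T cells expressing FXR-UAS-bla, after 16 h at 37 C with 50 uM CDCA (final).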
In assay [17] the target is Vitamin D3 receptor (Homo sapiens) (UniProt P11473). The experiment in a line: qHTS assay to identify small molecule agonists of the vitamin D receptor (VDR) signaling pathway (AID 743222; calls by dose curve). An outline of the steps:
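Beta-lactamase reporter readout (LiveBLAzer B/G FRET, 2 h RT) in VDR-bla cells after 16 h compound treatment at 37C, 5% CO2; cells pre-incubated 4 h before pin transfer of DMSO solutions.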

For assay [18] the target is unchanged. As to the kind of experiment: qHTS assay to identify small molecule antagonists of the vitamin D receptor (VDR) signaling pathway (AID 743223; active means well fitted inhibition curve with a large enough effect in the signal ratio in the repeat runs, not every such curve was filed as active; the % refers to the signal ratio). A digest of the protocol:
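Beta-lactamase activity in VDR-bla cells is measured by FRET substrate fluorescence (2 h, room temperature) after cells spend 16 h at 37C with test compound and 3 nM final 1alpha,25-dihydroxyvitamin D3.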

Assay [19] addresses Bile acid receptor (Homo sapiens) (UniProt Q96RI1). The experiment in a line: qHTS assay to identify small molecule antagonists of the farnesoid-X-receptor (FXR) signaling pathway (AID 743217; active means well fitted inhibition curve with a large enough effect in the signal ratio in the repeat runs, not every such curve was filed as active; the % refers to the signal ratio). A digest of the protocol:
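Read-out: beta-lactamase FRET fluorescence (LiveBLAzer B/G substrate, 2 h, room temperature) in GeneBLAzer FXR-UAS-bla HEK 293T cells. Compounds were co-dosed with 50 uM chenodeoxycholic acid (final) and incubated 16 h at 37 °C.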

For assay [20] the target is unchanged. As to the kind of experiment: qHTS assay to identify small molecule agonists of the farnesoid-X-receptor (FXR) signaling pathway (AID 743220; active means well fitted activation curve with a large enough effect in the signal ratio in the repeat runs, not every such curve was filed as active; the % refers to the signal ratio). A digest of the protocol:
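FXR-UAS-bla HEK 293T cells carrying a UAS-driven beta-lactamase reporter were plated for 5 h at 37C/5% CO2, then exposed to DMSO-dissolved Tox21 10K compounds for 16 h at 37C. A LiveBLAzer B/G FRET substrate was loaded for 2 h at room temperature before fluorescence reading.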

The structures appear in SMILES notation. Where “and” joins values, the source holds several entries; their conditions need not be identical. Equal entries are not always repeated. Results filed as inconclusive are left out. More than one record can exist for a structure, and the calls need not agree. Calls of active or inactive are those of the source. Unless noted, the call rests on the fitted dose curve; in most records, active means well fitted curve in the direction sought with a large enough effect in the repeat runs; inconclusive means weak or mixed curves; inactive means no such curve, though single readings can be large; an effect the other way counts as inactive or inconclusive.

Aryl hydrocarbon receptor (Homo sapiens), sequence (P35869 whole entry, looked up): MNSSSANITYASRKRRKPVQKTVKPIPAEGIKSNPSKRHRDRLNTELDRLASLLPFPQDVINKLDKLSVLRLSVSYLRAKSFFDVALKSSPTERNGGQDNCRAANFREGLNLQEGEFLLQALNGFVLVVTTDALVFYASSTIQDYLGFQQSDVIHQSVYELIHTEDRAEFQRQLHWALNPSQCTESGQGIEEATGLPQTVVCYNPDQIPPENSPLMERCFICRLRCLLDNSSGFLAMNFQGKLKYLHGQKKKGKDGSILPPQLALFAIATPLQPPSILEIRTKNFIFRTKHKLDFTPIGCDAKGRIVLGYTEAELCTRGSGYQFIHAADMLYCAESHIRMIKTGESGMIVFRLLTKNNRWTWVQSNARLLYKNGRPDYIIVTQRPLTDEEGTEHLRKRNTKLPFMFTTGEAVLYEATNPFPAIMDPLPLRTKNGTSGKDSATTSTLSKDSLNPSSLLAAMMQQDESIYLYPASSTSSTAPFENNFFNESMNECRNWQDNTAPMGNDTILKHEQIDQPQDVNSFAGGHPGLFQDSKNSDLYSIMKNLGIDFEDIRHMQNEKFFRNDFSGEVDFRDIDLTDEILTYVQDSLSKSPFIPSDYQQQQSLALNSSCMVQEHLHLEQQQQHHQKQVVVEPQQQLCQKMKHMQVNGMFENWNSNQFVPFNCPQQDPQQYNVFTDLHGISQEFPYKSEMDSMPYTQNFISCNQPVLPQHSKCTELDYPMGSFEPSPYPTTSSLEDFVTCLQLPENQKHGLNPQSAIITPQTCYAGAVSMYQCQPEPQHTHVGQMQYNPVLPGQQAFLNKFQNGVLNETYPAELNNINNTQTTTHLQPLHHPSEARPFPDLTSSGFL
Peroxisome proliferator-activated receptor gamma (Homo sapiens), sequence (P37231 whole entry, looked up): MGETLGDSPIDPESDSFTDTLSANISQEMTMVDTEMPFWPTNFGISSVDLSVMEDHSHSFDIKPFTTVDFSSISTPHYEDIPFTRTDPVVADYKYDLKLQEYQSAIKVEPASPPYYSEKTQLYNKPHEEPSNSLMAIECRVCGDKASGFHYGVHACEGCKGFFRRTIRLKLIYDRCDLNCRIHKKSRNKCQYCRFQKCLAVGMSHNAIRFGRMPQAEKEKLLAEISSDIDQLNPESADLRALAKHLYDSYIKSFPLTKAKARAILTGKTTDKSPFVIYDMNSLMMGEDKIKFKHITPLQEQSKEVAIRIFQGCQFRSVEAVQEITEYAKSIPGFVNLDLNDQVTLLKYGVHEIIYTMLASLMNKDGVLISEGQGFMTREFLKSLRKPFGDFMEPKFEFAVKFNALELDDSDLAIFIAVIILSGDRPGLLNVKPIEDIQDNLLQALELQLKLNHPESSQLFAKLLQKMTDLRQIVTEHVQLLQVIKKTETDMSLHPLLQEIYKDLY
Peroxisome proliferator-activated receptor delta (Homo sapiens), sequence (Q03181 whole entry, looked up): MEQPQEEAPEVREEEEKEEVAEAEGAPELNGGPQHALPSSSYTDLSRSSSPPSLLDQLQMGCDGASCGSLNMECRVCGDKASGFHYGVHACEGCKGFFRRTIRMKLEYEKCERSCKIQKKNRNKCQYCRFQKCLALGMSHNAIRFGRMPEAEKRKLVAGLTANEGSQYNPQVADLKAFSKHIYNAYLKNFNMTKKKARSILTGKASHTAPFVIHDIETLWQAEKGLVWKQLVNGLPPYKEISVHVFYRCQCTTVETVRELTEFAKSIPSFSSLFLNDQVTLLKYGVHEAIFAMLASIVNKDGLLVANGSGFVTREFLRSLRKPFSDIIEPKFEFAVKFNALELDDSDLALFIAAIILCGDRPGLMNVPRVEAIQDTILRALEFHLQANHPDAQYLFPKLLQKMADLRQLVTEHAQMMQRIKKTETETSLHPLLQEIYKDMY
Bile acid receptor (Homo sapiens), sequence (Q96RI1 whole entry, looked up): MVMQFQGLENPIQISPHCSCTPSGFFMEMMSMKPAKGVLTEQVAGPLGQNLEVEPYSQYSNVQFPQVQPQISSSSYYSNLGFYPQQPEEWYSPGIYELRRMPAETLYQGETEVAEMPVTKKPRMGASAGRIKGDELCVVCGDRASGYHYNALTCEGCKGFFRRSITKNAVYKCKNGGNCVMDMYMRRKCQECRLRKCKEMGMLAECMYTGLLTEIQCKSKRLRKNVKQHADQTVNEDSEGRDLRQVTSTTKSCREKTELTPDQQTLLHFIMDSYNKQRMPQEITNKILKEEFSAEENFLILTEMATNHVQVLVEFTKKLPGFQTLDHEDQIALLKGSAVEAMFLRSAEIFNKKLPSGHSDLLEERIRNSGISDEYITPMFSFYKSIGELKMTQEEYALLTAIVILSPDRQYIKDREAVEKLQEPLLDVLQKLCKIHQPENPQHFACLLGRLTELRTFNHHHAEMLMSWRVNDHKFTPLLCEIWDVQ
Vitamin D3 receptor (Homo sapiens), sequence (P11473 whole entry, looked up): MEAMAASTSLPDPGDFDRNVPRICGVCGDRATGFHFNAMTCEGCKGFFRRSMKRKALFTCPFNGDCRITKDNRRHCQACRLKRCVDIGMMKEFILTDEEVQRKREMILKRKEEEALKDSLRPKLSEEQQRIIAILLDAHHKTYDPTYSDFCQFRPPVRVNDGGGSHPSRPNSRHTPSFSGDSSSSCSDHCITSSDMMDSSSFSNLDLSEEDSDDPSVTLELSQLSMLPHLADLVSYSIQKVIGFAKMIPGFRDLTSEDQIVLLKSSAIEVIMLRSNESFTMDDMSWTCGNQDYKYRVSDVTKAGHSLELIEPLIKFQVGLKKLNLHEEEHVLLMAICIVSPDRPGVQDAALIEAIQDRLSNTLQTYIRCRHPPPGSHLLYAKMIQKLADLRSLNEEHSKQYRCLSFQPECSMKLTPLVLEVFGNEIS

On to `NC1CCCCC1`, for which the Potency result in [1], in [3], in assay [4], in assay [5], in assay [6] and in [7] was “inactive” in each case. In addition, the Potency result in assay [8], in assay [9], in assay [11], in assay [12], in assay [13] and in [14] was “inactive” in each case. Moreover, the Potency result in assay [15], in [16], in assay [17] and in assay [18] was “inactive” in each case. In addition, the Potency in assay [2] was 30.8 µM (active) and inactive. For the same compound, the compound was called inactive in assay [10].

As for `Nc1c2c(nc3ccccc13)CCCC2`, the Potency entry in [1], in [3], in [4], in [5], in assay [6] and in assay [7] was “inactive” throughout. The Potency entry in assay [8], in assay [9], in assay [11], in assay [13], in assay [15] and in assay [16] was “inactive” each time. The Potency in [2] was 4.86 µM (active) and 61.1 µM (active). Further, the compound was classed as inactive in assay [10].

Turning to `O=S1(=O)OC(c2ccc(O)cc2)(c2ccc(O)cc2)c2ccccc21`, the Potency in assay [1] is 27.3 µM (active); in [3], 24.3 µM (active). Also, the Potency result in [2], in [4], in [5], in [6], in [7] and in [8] was “inactive” each time. The Potency entry in [9], in assay [11], in [12], in assay [13], in assay [14] and in [15] was “inactive” throughout. For the same compound, the Potency entry in assay [16], in [17] and in assay [18] was “inactive” in each case. Besides, the outcome in [10] was inactive.

Take `CC1(C)O[C@@H]2C[C@H]3[C@@H]4CCC5=CC(=O)C=C[C@]5(C)[C@@]4(F)[C@@H](O)C[C@]3(C)[C@]2(C(=O)CO)O1`: the Potency entry in assay [1], in assay [2], in [3], in [4], in assay [5] and in assay [6] was “inactive” throughout. The Potency entry in [7], in assay [8], in [9], in assay [11], in assay [12] and in assay [13] was “inactive” throughout. Also, the Potency entry in assay [14], in [19], in assay [15], in assay [16], in assay [17] and in assay [18] was “inactive” throughout. The call in [20] was inactive.

In the case of `CN(N=O)C(=O)N[C@@H]1[C@@H](O)[C@H](O)[C@@H](CO)O[C@@H]1O`, the Potency result in [1], in assay [2], in assay [3], in assay [4], in assay [5] and in [6] was “inactive” each time. For the same compound, the Potency entry in [7], in assay [8], in assay [9], in [11], in [12] and in assay [13] was “inactive” each time. Besides, the Potency result in assay [14], in [19], in assay [15], in assay [16], in assay [17] and in assay [18] was “inactive” in each case. Further, the compound was classed as inactive in assay [10] and in assay [20].

In the case of `CC12CCC(CC1)C(C)(C)O2`, the Potency result in [1], in assay [2], in assay [3], in assay [4], in assay [5] and in assay [6] was “inactive” in each case. In addition, the Potency entry in assay [7], in assay [8], in assay [9], in [11], in assay [12] and in assay [13] was “inactive” each time. Besides, the Potency result in [14], in [19], in assay [15], in assay [16], in assay [17] and in assay [18] was “inactive” in each case. Further, the compound was classed as inactive in assay [10] and in [20].

Regarding `CC(C)C(=O)Nc1ccc([N+](=O)[O-])c(C(F)(F)F)c1`, the Potency entry in assay [1], in assay [2], in [3], in assay [4], in [5] and in assay [6] was “inactive” each time. Further, the Potency result in [8], in [9], in assay [11], in [13], in assay [19] and in [15] was “inactive” throughout. For the same compound, the Potency entry in assay [16] was “inactive”. Also, the Potency in assay [7] was 19.3 µM (active) and 23.7 µM (active). For the same compound, the compound was classed as inactive in assay [10] and in [20].

(Values after PubChem BioAssay (Tox21).)
